Screens from PubChem BioAssay.
Rows were chosen to be rich in hits. Some 0.4% of all compounds tested hit in one or more screens of this group.
EPAC1 agonist = agonists of human EPAC1; O95398; EPAC1 agonist qHTS, biochemical assay; response scale: 100% = response to 6.5 mM cAMP; Potency, µM (highest dose often 154 µM), inactives show at the top dose activation, usual class: activators; 360,000 tested, 0.073% active; AID 720707; further: nearly all actives have a fitted effect of over 60% in size
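Compounds were pinned as a concentration titration into mixtures of EPAC1 (100 nM), BODIPY-GDP-loaded Rap1B (250 nM) and GDP (50 uM). After 5 min at room temperature, fluorescence was followed for 30 min; activity was scaled to 6.5 mM cAMP.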
EPAC2 ag = agonists of human EPAC2 (RAPGEF4); Q8WZA2; EPAC2 activation, biochemical qHTS; response scale: 100% = 6.5 mM cAMP response; Potency, µM (series often up to 154 µM), for the others: at the highest dose activation, actives largely listed as activators; 360,000 tested, 0.079% active; AID 720711; further: nearly all actives have a fitted effect of over 50% in size
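Nucleotide exchange monitored as fluorescence drop when BODIPY-GDP leaves Rap1B. Reaction: 100 nM EPAC2, 250 nM RAP1B-BODIPY-GDP, 50 uM GDP, room temperature, kinetic read over 30 min. Activity expressed relative to 6.5 mM cAMP.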
B2AR arrestin = beta2AR (human) beta-arrestin recruitment activity. Potency, µM (titrated, usually from 46.1 µM), for inactives: top-dose activation, usual class: activators. P07550. 330,000 tested, 0.02% active. beta-arrestin recruitment to beta2AR, cell-based reporter. AID 492947;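 further: 0% = DMSO controls and full agonism = EC100 isoproterenol or metaproterenol; nearly all actives have a fitted effect of over 65% in size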
Target sequence (P07550 whole entry, looked up): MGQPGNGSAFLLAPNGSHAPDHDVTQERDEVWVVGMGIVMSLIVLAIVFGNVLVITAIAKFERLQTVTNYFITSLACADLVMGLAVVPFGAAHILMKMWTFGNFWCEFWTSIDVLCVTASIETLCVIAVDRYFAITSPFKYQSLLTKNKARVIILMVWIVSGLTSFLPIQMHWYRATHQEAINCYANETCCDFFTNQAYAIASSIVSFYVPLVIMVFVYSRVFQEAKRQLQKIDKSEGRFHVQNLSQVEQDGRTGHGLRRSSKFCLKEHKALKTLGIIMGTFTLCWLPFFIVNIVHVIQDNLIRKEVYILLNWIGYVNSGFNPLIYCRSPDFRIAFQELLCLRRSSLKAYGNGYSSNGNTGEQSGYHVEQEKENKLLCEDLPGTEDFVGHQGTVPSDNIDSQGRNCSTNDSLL
EPAC2 antag = EPAC2 (human) antagonism. EPAC2 GEF exchange of Rap1B-BODIPY-GDP, fluorescence. 360,000 tested, 0.18% active. AID 720708. Potency, µM (doses to about 114 µM), for the others: at the top dose activity, negative = inhibition, actives largely listed as inhibitors; further: on the % scale 0 is the no-effect control and ±100 the full control effect; nearly all actives have a fitted effect of over 45% in size
EPAC1 antagonist = blocks human EPAC1 exchange factor; Potency, µM (highest dose often 115 µM), inactives show top-dose activity change, negative = inhibition, usual class: inhibitors; 360,000 tested, 0.14% active; AID 720709; O95398; EPAC1 GEF assay, Rap1b-BODIPY-GDP exchange fluorescence;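 further: plate controls were vehicle for no effect and positive control for full effect; nearly all actives have a fitted effect of over 50% in size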
Active calls of the source: *; ? = inconclusive; / = no result shown. The call rests on the fitted dose curve; in most records, active means well fitted curve in the direction sought with a large enough effect; inconclusive means small, poorly fitted or top-dose-only effect, or another doubt; inactive means no such curve, though single readings can be large; an effect the other way counts as inactive or inconclusive. Potency means the concentration at half of the fitted maximal effect.

SMILES	EPAC1 agonist	EPAC2 ag	B2AR arrestin	EPAC2 antag	EPAC1 antagonist
O=C(NCCS(=O)(=O)NCc1cccs1)c1ccccc1	-10.7%	-1.8%	/	7.2%	1.3%
COc1ccc(-c2csc3ncn(-c4ccc(C)cc4)c(=O)c23)cc1OC	-0.2%	5.8%	-0.4%	44.7µM*	-26.6%
COc1ccc(-c2[nH]c(-c3ccc(SC)cc3)nc2SCC(=O)Nc2nccs2)cc1	3.2%	-1.3%	-0.5%	0.0%	70.8µM*
CCOC(=O)c1c(-c2ccc(Cl)cc2)csc1NC(=O)CNCc1ccco1	-2.6%	14.5%	-0.7%	-8.9%	2.9%
CCOC(=O)c1c(C)nc2sc(C(N)=O)c(N)c2c1-c1ccccc1	-7.1%	7.94µM*	0.1%	-3.1%	-3.5%
CNC(=S)N/N=C(\C)c1ccc(Cl)s1	-2.4%	-5.1%	18.4µM*	0.3%	-12.0%
COc1ccc(CN2CCNC(=O)C2CC(=O)NC2CCCC2)c(C)c1C (stereo unspecified)	2.2%	-7.1%	-0.1%	-0.8%	-3.7%
O=c1[nH]c(Nc2ccccc2)cc2ccccc12	-5.7%	5.8%	-0.6%	?	50.1µM*
N#Cc1cc(C(=O)c2ccccc2O)cn(-c2nccs2)c1=O	89.1µM*	100µM*	4.4%	77.2%	62.3%
COc1ccccc1Oc1ncnc2c1oc1ccccc12	15.6%	12.0%	0.4%	79.4µM*	-18.9%
CCCN1CC=C2C(C#N)=C(N)C(C#N)(C#N)C(c3cccc(OC)c3OC)C2C1 (stereo unspecified)	?	7.0%	0.1%	22.4µM*	-7.7%
O=C(CSc1ccc(Cl)cc1)NNC(=O)c1cccnc1	8.3%	9.6%	0.1%	-9.8%	8.6%
Cc1cccc(N2CCN(S(=O)(=O)c3ccc4c(c3)CCN4C(=O)CCC(=O)O)CC2C)c1 (stereo unspecified)	56.2µM*	12.7%	-0.2%	61.4%	20µM*
CC1(C(=O)NS(=O)(=O)c2ccc(C#N)cc2)CCN1C(=O)CCC1CCCC1 (stereo unspecified)	-18.9%	7.3%	/	-0.4%	4.0%
CC(C)N=c1scc(-c2ccco2)n1/N=C/c1ccc(O)c(O)c1	22.4%	?	-0.6%	-25.3%	?
COC1OC(c2ccccc2)=C(c2cnc(N)nc2)c2ccc(F)cc21 (stereo unspecified)	5.1%	9.9%	/	39.8µM*	-4.6%
CCNC(=S)N/N=C/c1sc(N2CCCCC2)nc1-c1cccs1	-52.2%	1.4%	-0.3%	?	89.1µM*
CCC(c1nnnn1-c1ccc2c(c1)OCCO2)N1CCN(Cc2c(F)cccc2Cl)CC1 (stereo unspecified)	12.6%	22.1%	/	-9.4%	-16.2%
COC(=O)C(=O)C1CCc2c(Cl)cc(OC)c(OC)c2C1=O (stereo unspecified)	5.0%	4.6%	/	2.2%	-1.7%
O=C(Nc1ccc2nc(-c3ccco3)c(-c3ccco3)nc2c1)NC1CC1	1.0%	5.5%	-0.3%	13.0%	50.1µM*
c1ccc(N2[C@@H]3c4ccccc4C[C@H]2c2ccccc23)cc1	2.6%	6.2%	/	?	5.7%
C#CCOCCOCCOCCNc1nc(N2CCN(C(=O)CCCCCCCCCCNC(=O)Cn3cc(C[C@@H](C)O)nn3)CC2)nc(N2CCN(C(=O)CCCCCCCCCCNC(=O)[C@@H]([C@H](C)CC)n3cc(CCCCCN)nn3)CC2)n1	19.0%	16.1%	-0.9%	-28.5%	50.1µM*
CCc1noc(C)c1C(=O)Nc1nc2c(C)cc(C)cc2s1	89.1µM*	24.1%	0.0%	-14.4%	-24.6%
COc1cc(/C=C2\C(=O)N(c3ccc(NC(C)=O)cc3)N=C2c2ccccc2)ccc1O	10.5%	12.3%	-0.4%	19.3%	-11.8%
CCN(CC(=O)Nc1ccc(Br)cc1F)CC(=O)NC1CCS(=O)(=O)C1 (stereo unspecified)	-1.5%	3.5%	0.0%	4.2%	-6.3%
CCCCOc1c(Br)cc(CNCCCN2CCOCC2)cc1OC	-2.7%	2.7%	-0.2%	2.5%	-27.5%
O=C(/C=C/c1ccco1)Nc1cccc(C(=O)Nc2ccccc2C(=O)O)c1	-7.7%	-7.2%	-0.2%	-8.8%	50.1µM*
CC1(C(=O)NS(=O)(=O)c2cccc(Cl)c2)CCN1C(=O)CCc1cccs1 (stereo unspecified)	-5.7%	4.5%	/	-3.3%	-9.4%
